This is an account of results in PubChem BioAssay (NCATS).

The nature of assay [1]: qHTS profiling for inhibitors of Plasmodium falciparum proliferation (AID 504749).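 For activity, negative = inhibition: 0% = DMSO vehicle and full inhibition = artemisinin control.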 Note: nearly all actives have a fitted effect of over 60% in size. The conditions noted are these: P. falciparum in erythrocytes, SYBR Green DNA, 72 h. The essentials: (§1)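 Three-day growth assay of blood-stage parasites in erythrocytes (0.3% parasitemia, 2.5% hematocrit) at 37 C, 5% CO2, quantified by SYBR Green DNA staining after overnight detergent lysis.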
Background: Quantitative high-throughput screening tests each substance at several concentrations.

Assay [2] concerns 3D7. Described as above. The conditions noted are these: P. falciparum in erythrocytes, SYBR Green DNA, 72 h; series mostly up to 28.7 µM. The gist of the method: as §1
Assay [3] has as its system AA1029. The assay is described as above. The conditions noted are these: P. falciparum in erythrocytes, SYBR Green DNA, 72 h; series mostly up to 28.7 µM. The essentials:
as §1

For assay [4], the system named is AS120. The assay is described as above. The following applies: P. falciparum in erythrocytes, SYBR Green DNA, 72 h; series mostly up to 28.7 µM. The essentials: as §1
For assay [5], the system named is ATS189. The description is as above. The following applies: P. falciparum in erythrocytes, SYBR Green DNA, 72 h; series mostly up to 28.7 µM. The gist of the method: as §1
In assay [6] the test system is ATS95. The description is as above. The conditions noted are these: P. falciparum in erythrocytes, SYBR Green DNA, 72 h; series mostly up to 28.7 µM. The essentials:
as §1

Assay [7] has as its system 7G8. The assay is described as above. The conditions noted are these: P. falciparum in erythrocytes, SYBR Green DNA, 72 h; series mostly up to 28.7 µM. The gist of the method: as §1
[8] abbreviates: at 12.8 µM (top of the series), parasite line A.
[9] abbreviates: at 12.8 µM (top of the series), parasite line B.
Where [10] appears, read: at 28.7 µM (top of the series), parasite line A.
Where [11] appears, read: at 28.7 µM (top of the series), parasite line B.

Records with an inconclusive call do not appear. A number with no mark means an inactive call. The source made the active and inactive calls. Calls come from the whole dose curve; as a rule, active = well fitted inhibition curve with a large enough effect; inconclusive = small, poorly fitted or top-dose-only effect; inactive = flat fitted curve, though single readings scatter.
Potency is the fitted concentration of half-maximal effect.

As to `C[C@H]1[C@H](NC(=O)/C(=N/OC(C)(C)C(=O)O)c2csc(N)n2)C(=O)N1S(=O)(=O)O` (stereo in doubt), the figures for the activity, negative = inhibition in assay [1] (setting [8]) and in assay [1] (setting [9]) were 1.65% and 14.2%, respectively. The Potency entry in assay [2], in assay [3], in assay [4], in assay [5] and in assay [6] was “inactive” in each case.
As for `CCN(CCCc1ccccc1)CCCc1ccccc1`, the values for the activity, negative = inhibition in assay [1] (setting [8]) and in assay [1] (setting [9]) were -8.39% and -11%, respectively. The Potency entry in assay [2] was “inactive”. Also, the Potency in assay [6] was 3.55 µM (active).
As for `CN(C)CCOc1ccccc1Cc1ccccc1`, the activity, negative = inhibition in assay [1] (setting [10]) is -13.9%; in assay [1] (setting [11]), -12.1%. Moreover, the Potency result in assay [2] was “inactive”. Also, the Potency in assay [3] was 7.94 µM (active); in assay [4], 1.78 µM (active).
In the case of `Oc1c(I)cc(Cl)c2cccnc12`, the Potency in assay [1] (parasite line A) is 8.91 µM (active); in assay [1] (parasite line B), 8.91 µM (active); in assay [4] it was 10 µM (active); in assay [5] it was 12.6 µM (active). Besides, the Potency entry in assay [2] and in assay [6] was “inactive” in each case.
For the compound `CC(=O)c1ccc2c(c1)N(CCCN1CCC(CCO)CC1)c1ccccc1S2`, the activity, negative = inhibition in assay [1] (setting [8]) was -2.26%; in assay [1] (setting [9]), 0.0996%. The Potency entry in assay [2], in assay [3], in assay [4], in assay [5] and in assay [6] was “inactive” throughout.
Take `C#C[C@]1(O)CC[C@H]2[C@@H]3CCc4cc(OC5CCCC5)ccc4[C@H]3CC[C@@]21C`: the activity, negative = inhibition was -10.1% in assay [1] (setting [10]) and -11.7% in assay [1] (setting [11]). The Potency entry in assay [2], in assay [3] and in assay [5] was “inactive” in each case.
For `C[C@H]1C[C@H]2[C@@H]3CCC4=CC(=O)C=C[C@]4(C)[C@@]3(Cl)[C@@H](O)C[C@]2(C)[C@@]1(O)C(=O)CO`, the activity, negative = inhibition in assay [1] (setting [10]) is 2.21%; in assay [1] (setting [11]), 13.1%. Also, the Potency entry in assay [2], in assay [3], in assay [4], in assay [5] and in assay [6] was “inactive” throughout.
Consider `O=C1OC(c2ccc(O)cc2)(c2ccc(O)cc2)c2ccccc21`, for which the activity, negative = inhibition in assay [1] (setting [10]) was -7.68%; in assay [1] (setting [11]) it was 10.2%. The Potency entry in assay [2], in assay [7], in assay [3], in assay [4] and in assay [6] was “inactive” each time.
Regarding `CCCCN1CCCC1C(=O)Nc1c(C)cc(C)cc1C` (stereo not given), the activity, negative = inhibition is -15.8% in assay [1] (setting [10]) and -3.59% in assay [1] (setting [11]). Besides, the Potency result in assay [2], in assay [3], in assay [4], in assay [5] and in assay [6] was “inactive” in each case.
With `CCCCOc1cc(C(=O)NCCN(CC)CC)c2ccccc2n1`, the results for the activity, negative = inhibition in assay [1] (setting [8]) and in assay [1] (setting [9]) were 7.49% and 7.29%, respectively. Further, the Potency result in assay [2], in assay [3], in assay [4], in assay [5] and in assay [6] was “inactive” each time.
On to `CCN1CCC[C@H]1CNC(=O)c1c(OC)ccc(Br)c1OC`, for which the activity, negative = inhibition in assay [1] (setting [10]) is 12.1%; in assay [1] (setting [11]), 10%. Moreover, the Potency result in assay [2], in assay [7], in assay [4], in assay [5] and in assay [6] was “inactive” in each case.
Turning to `CC(O)C(=O)O` (stereo not given), the activity, negative = inhibition in assay [1] (setting [10]) is 1.12%; in assay [1] (setting [11]), 5.39%. For the same compound, the Potency entry in assay [7], in assay [3], in assay [4] and in assay [5] was “inactive” in each case.
With `CCCCCCCCCCCCCCCCOP(=O)([O-])OCC[N+](C)(C)C`, the results for the activity, negative = inhibition in assay [1] (setting [10]) and in assay [1] (setting [11]) were -1.43% and 12.3%, respectively. In addition, the Potency entry in assay [2], in assay [3], in assay [4], in assay [5] and in assay [6] was “inactive” in each case.
With `O=C(N/N=C/c1ccccc1O)c1ccncc1`, the Potency in assay [1] (parasite line A) is 6.31 µM (active); in assay [1] (parasite line B) it was 11.2 µM (active); in assay [7], 8.91 µM (active); in assay [3] it was 11.2 µM (active); in assay [4] it was 4.47 µM (active).
On to `CCN(CC)CCOC(=O)C(c1ccccc1)C1CCCCC1` (stereo not given), for which the values for the activity, negative = inhibition in assay [1] (setting [10]) and in assay [1] (setting [11]) were 0.689% and -1.84%, respectively. Also, the Potency entry in assay [2], in assay [4] and in assay [5] was “inactive” in each case.
Take `CCN1CCN(c2cc3c(cc2F)c(=O)c(C(=O)O)cn3C2CC2)CC1`: the results for the activity, negative = inhibition in assay [1] (setting [10]) and in assay [1] (setting [11]) were -8.55% and -3.41%, respectively. For the same compound, the Potency entry in assay [2], in assay [3], in assay [4], in assay [5] and in assay [6] was “inactive” each time.
`CN1CCN(C(c2ccccc2)c2ccccc2)CC1`: the activity, negative = inhibition in assay [1] (setting [8]) was 3.5%; in assay [1] (setting [9]), -5.02%. Moreover, the Potency entry in assay [2], in assay [4] and in assay [5] was “inactive” in each case.
For `C[C@@H](CN(C)C)CN1c2ccccc2Sc2ccccc21`, the activity, negative = inhibition in assay [1] (setting [8]) was 1.53%; in assay [1] (setting [9]), 7.77%. Further, the Potency entry in assay [2], in assay [3], in assay [4], in assay [5] and in assay [6] was “inactive” in each case.
Take `c1ccc(OCc2ccc(CCCN3CCOCC3)cc2)cc1`: the activity, negative = inhibition in assay [1] (setting [10]) is 3.42%; in assay [1] (setting [11]) it was 8.4%. For the same compound, the Potency result in assay [2], in assay [3], in assay [4], in assay [5] and in assay [6] was “inactive” in each case.
For `CCCN1CCCC[C@H]1C(=O)Nc1c(C)cccc1C`, the values for the activity, negative = inhibition in assay [1] (setting [10]) and in assay [1] (setting [11]) were 9.76% and 10.7%, respectively. Moreover, the Potency entry in assay [2], in assay [3], in assay [4], in assay [5] and in assay [6] was “inactive” each time.
On to `OC(CCN1CCCCC1)(c1ccccc1)c1ccccc1`, for which the activity, negative = inhibition in assay [1] (setting [10]) is 0.409%; in assay [1] (setting [11]), -16.8%. Further, in assay [2], the Potency result is “inactive”. The Potency in assay [7] is 11.2 µM (active); in assay [3], 7.94 µM (active); in assay [4] it was 11.2 µM (active); in assay [6], 8.91 µM (active).
As to `CN(C(=O)CN(CCO)CC(=O)N(C)C(C)(C)Cc1ccccc1)C(C)(C)Cc1ccccc1`, the activity, negative = inhibition in assay [1] (setting [8]) is 4.12%; in assay [1] (setting [9]), -5.35%. Moreover, the Potency result in assay [2], in assay [3] and in assay [6] was “inactive” throughout. For the same compound, in assay [7], the Potency is 3.16 µM (active).
Consider `COc1cc2c(cc1OC)C(=O)C(CC1CCN(Cc3ccccc3)CC1)C2` (stereo not given), for which the activity, negative = inhibition in assay [1] (setting [10]) was -29.4%; in assay [1] (setting [11]), 5.51%. Besides, the Potency entry in assay [2], in assay [4] and in assay [6] was “inactive” throughout.
As to `CCOC(=O)c1cccc(N)c1`, the activity, negative = inhibition in assay [1] (setting [10]) was 6.66%; in assay [1] (setting [11]) it was 6.86%. For the same compound, the Potency result in assay [2], in assay [7], in assay [3], in assay [4], in assay [5] and in assay [6] was “inactive” in each case.
As to `CC(C)(C(=O)c1cccnc1)c1cccnc1`, the values for the activity, negative = inhibition in assay [1] (setting [8]) and in assay [1] (setting [9]) were -8.96% and -23.5%, respectively. The Potency entry in assay [2], in assay [3], in assay [4], in assay [5] and in assay [6] was “inactive” throughout.
In the case of `CC(=O)N/N=C/c1ccc([N+](=O)[O-])o1`, the Potency in assay [1] (parasite line A) was 1.12 µM (active); in assay [1] (parasite line B), 12.6 µM (active); in assay [7], 7.94 µM (active); in assay [4], 7.08 µM (active). The Potency entry in assay [2] and in assay [5] was “inactive” in each case.
Take `Cc1cc(O)c(C(C)C)cc1Cl`: the activity, negative = inhibition was 0.647% in assay [1] (setting [10]) and 11.2% in assay [1] (setting [11]). In addition, the Potency entry in assay [2], in assay [3], in assay [4], in assay [5] and in assay [6] was “inactive” each time.
Turning to `O=c1c(-c2ccccc2)c1-c1ccccc1`, the Potency in assay [1] (parasite line A) is 11.2 µM (active); in assay [1] (parasite line B), 10 µM (active); in assay [2], 11.2 µM (active); in assay [7] it was 8.91 µM (active); in assay [5], 10 µM (active).
For the compound `N[C@H](Cc1c[nH]c2ccccc12)C(=O)O`, the values for the activity, negative = inhibition in assay [1] (setting [10]) and in assay [1] (setting [11]) were 7.64% and 6.56%, respectively. Besides, the Potency result in assay [2], in assay [3], in assay [4], in assay [5] and in assay [6] was “inactive” throughout.
For `CCOC(=O)COc1ccc2c(C)c(CCN(CC)CC)c(=O)oc2c1Cl`, the activity, negative = inhibition in assay [1] (setting [11]) was -29.4%. In assay [1] (parasite line A), the Potency is 3.55 µM (active). For the same compound, the Potency result in assay [2], in assay [7], in assay [3], in assay [5] and in assay [6] was “inactive” throughout.
